Screening results: PubChem BioAssay, Johns Hopkins Ion Channel Center
Only some compounds are listed: those with a hit (about 2.4% of all), similar ones and a draw of the others.
CHT PAM – human CHT allosteric activation; Q9GZV3; CHT-expressing cells, membrane potential dye, choline EC20; stronger effect = higher value; LV-AA mutant CHT in HEK293 cells; B-score at 10 µM; actives 0.49% (n = 310,000);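 active means initial fluorescence not abnormally high and integrated response B-score, plate-corrected, over 3 SD above library mean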
Target sequence (Q9GZV3 whole entry, looked up): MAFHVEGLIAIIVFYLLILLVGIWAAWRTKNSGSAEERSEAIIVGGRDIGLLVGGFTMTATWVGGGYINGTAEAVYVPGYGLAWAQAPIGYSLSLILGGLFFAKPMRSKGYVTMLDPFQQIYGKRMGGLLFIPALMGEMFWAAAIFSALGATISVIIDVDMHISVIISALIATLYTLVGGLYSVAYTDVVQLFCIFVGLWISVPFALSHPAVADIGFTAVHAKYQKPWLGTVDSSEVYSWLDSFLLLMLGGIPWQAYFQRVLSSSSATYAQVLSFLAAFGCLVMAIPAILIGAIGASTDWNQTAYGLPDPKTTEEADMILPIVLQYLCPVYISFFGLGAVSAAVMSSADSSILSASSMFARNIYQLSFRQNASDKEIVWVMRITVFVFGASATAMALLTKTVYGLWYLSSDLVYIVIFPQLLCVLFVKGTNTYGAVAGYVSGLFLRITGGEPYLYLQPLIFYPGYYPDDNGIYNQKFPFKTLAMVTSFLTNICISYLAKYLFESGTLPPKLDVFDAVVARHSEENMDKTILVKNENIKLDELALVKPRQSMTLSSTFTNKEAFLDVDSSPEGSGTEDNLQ
ANO1 activ – activators or potentiators of mouse TMEM16A chloride channel; Q8BHY3; HEK293 TMEM16A/YFP-H148Q/I152L, iodide quench fluorescence; stronger effect = lower value; B-score at 10 µM; actives 0.3% (n = 340,000); AID 623877;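 active means fluorescence-ratio B-score plate-corrected deviation score at least 3 library SD below zero, with starting fluorescence score within 5 deviations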;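 further: channel opened by trigger with iodide after compound preincubation; score built on the fluorescence ratio of max minus min over baseline; more negative score means more quench and so TMEM16A activation or potentiation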
ANO1 block – blocks the mouse calcium-activated chloride channel TMEM16A; Q8BHY3; HEK293 TMEM16A/YFP iodide influx fluorescence, ionomycin; normalized B-score (activity score, 25-100; higher = stronger inhibition) at 10 µM; actives 1.2% (n = 310,000);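 active means ratio plate-corrected score three or more library SD toward inhibition, starting fluorescence score within five deviations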;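 further: score derived from kinetic fluorescence span divided by baseline fluorescence per well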
CHT block – human CHT choline transport inhibition; Q9GZV3; CHT-expressing cells, membrane potential dye, choline response; stronger effect = lower value; B-score at 10 µM; actives 0.86% (n = 310,000); AID 488975;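 active means B-score over 3 SD under the library average, and starting fluorescence ratio not unusually high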;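 further: choline stimulus applied at its EC90 after an EC20 pre-addition; B-score computed on integrated fluorescence ratio after choline addition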
TMEM16A reconf – re-confirmation of mouse TMEM16A chloride channel inhibitors; inhibition, % at 10 µM; actives 39% (n = 2,300); AID 652189; shares compounds with ANO1 block; HEK293 TMEM16A/YFP-H148Q, iodide quench fluorescence; ionomycin added to raise cell calcium;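 active means mean duplicate percent inhibition, scaled so buffer wells are 0 and the reference blocker 100, over three buffer SD above buffer mean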
TMEM16A Ca cntr – alters calcium mobilization in TMEM16A HEK293 cells, counter-screen. shares compounds with ANO1 block. TMEM16A/YFP HEK293, Fluo4 calcium mobilization. calcium response (% of ionomycin), % at 10 µM. actives 2% (n = 2,300). AID 652231;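 active means duplicate-averaged calcium signal over 20% of the ionomycin maximum, relative to buffer baseline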;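 further: each well's signal is peak minus trough fluorescence divided by its pre-addition baseline; 0% = buffer wells and 100% = ionomycin wells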
Parental YFP cnt – parental YFP-HEK293 iodide quench counter-screen activity | YFP ratio F(max-min)/F0 at 10 µM | 2,300 tested, under 10 active | shares compounds with ANO1 block | ionomycin;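 active means yellow fluorescent protein signal ratio exceeding the buffer control mean by over 5 SD of those controls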;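 further: ratio is mean of duplicate wells from kinetic YFP trace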
ClC-1 rat inh – blocks the rat ClC-1 voltage-dependent chloride channel; ratio percent, % at 10 µM; 2,300 tested, under 10 active; CHO ClC-1-YFP, iodide influx fluorescence quench; iodide control reads 0, buffer control 100; shares compounds with ANO1 block;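 active means duplicate-mean ratio percent above the mean of iodide-only control wells, which defines zero, plus 5 of their SD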;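 further: higher percent means stronger block of ClC-1 iodide influx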
Active calls of the source: *; i = inactive; . = no result shown.

SMILES	CHT PAM	ANO1 activ	ANO1 block	CHT block	TMEM16A reconf	TMEM16A Ca cntr	Parental YFP cnt	ClC-1 rat inh
CCOC(=O)c1cccc(NC(=O)CSc2nc3ccccc3c(=O)n2CC)c1	i	i	i	i	.	.	.	.
CCOc1ccc(NC(=O)CSc2nnc(CCNC(=O)c3ccc(OC)cc3)n2C)cc1	i	i	i	i	.	.	.	.
CC(C)=CC(=O)N1CCC(n2nccc2NC(=O)CCc2ccccc2)CC1	i	i	i	i	.	.	.	.
Nc1nc(SCC(=O)c2cc(F)ccc2F)n[nH]1	i	i	i	i	.	.	.	.
Cc1cc(Nc2cccc(F)c2)nc(NCc2ccccc2)n1	i	i	i	i	.	.	.	.
O=C(C[n+]1ccccc1)N/N=C/c1ccccc1C(F)(F)F	i	i	i	i	.	.	.	.
Cc1cccc(C(=O)Nc2cc(C)ccc2NC(=O)COc2ccccc2)c1	i	i	i	i	.	.	.	.
Cc1ccc(Cn2ncc3c(N4CCN(Cc5ccc(Cl)cc5)CC4)ncnc32)cc1	i	i	25*	i	18%*	i	-1.1	-8
CCOc1ccc(NC(=O)CC(NC(C)=O)c2ccccc2)cc1S(=O)(=O)N1CCCC1 (configuration not stated)	.	i	.	.	.	.	.	.
CC1CCN(c2ccccc2NC(=O)c2ccc(C#N)cc2F)CC1	i	i	i	i	.	.	.	.
CC(C)CCN1C(=O)c2ccc(C(=O)Nc3ccccc3C(=O)O)cc2C1=O	i	i	25*	i	i	i	-1.1	-9
COC(=O)[C@]1(C)N[C@H](c2ccc(-c3cccc(Cl)c3)cc2)[C@@H]2C(=O)N(C)C(=O)[C@@H]21	.	i	.	.	.	.	.	.
CCC(C)(C)n1nnnc1CN(Cc1ccc(Cl)cc1)Cc1ccco1	i	i	25*	i	22%*	i	-1.1	-16
O=C(CSc1nc2ccccc2o1)Nc1ccc(N2CCOCC2)c(Cl)c1	i	i	100*	i	24%*	i	-1	-20
CCOC(=O)C1CCN(S(=O)(=O)c2ccc(-c3ccccn3)s2)CC1	i	i	i	i	.	.	.	.
COc1ccc(NC(=O)c2sc3ncn(CC(=O)N4CCN(c5ccccn5)CC4)c(=O)c3c2C)c(OC)c1	i	i	25*	i	i	i	-1	-10
Cc1ccc(CN2CCN(c3cccc4[nH]ccc34)CC2)cc1	i	i	i	i	.	.	.	.
CC(=O)Nc1cccc(NC(=O)CN2c3cccc4cccc(c34)S2(=O)=O)c1	.	i	.	.	.	.	.	.
O=C(Nc1cccc(S(=O)(=O)Nc2ccccc2F)c1)c1ccc2ccccc2n1	i	i	100*	i	i	i	-0.93	-5
Fc1ccc(-c2csc(N3CCC(c4ccccc4)C3)n2)cc1 (configuration not stated)	i	i	100*	i	i	i	-0.87	-10
O=C(CSc1ccc(F)cc1)N1CCC(c2nc3ccccc3s2)CC1	i	i	100*	i	29%*	i	-1.2	-6
Cc1nn(C)c(C)c1CN(Cc1nc(CCC(C)C)no1)C(C)C	i	i	25*	i	i	i	-1.1	-20
CN(CC(=O)Nc1ccc2c(c1)OCCO2)S(=O)(=O)c1ccc(Br)s1	i	i	i	i	.	.	.	.
Cn1c2c(c(=O)n(C)c1=O)C(C(F)(F)F)(C(F)(F)F)N=C(c1ccc(Cl)cc1)N2	i	i	100*	i	42%*	i	-1	-32
O=C(C/C=N/OCc1ccc(Cl)cc1)c1cnc(-c2ccccc2)s1	i	i	i	i	.	.	.	.
SMILES	CHT PAM	ANO1 activ	ANO1 block	CHT block	TMEM16A reconf	TMEM16A Ca cntr	Parental YFP cnt	ClC-1 rat inh
COc1cc(NC(=O)CSCC(=O)Nc2cccc(C(F)(F)F)c2)c(Cl)cc1Cl	i	i	100*	i	i	i	-0.99	-9
CCOC(=O)c1cnc2sc3c(n2c1=O)CCCC3	i	i	100*	i	i	i	-1.1	-8
C#CCN(C(=O)c1cc(COc2cccc(C(F)(F)F)c2)on1)C1CCCCC1	i	i	100*	i	54%*	i	-0.99	-18
CCN(CC)S(=O)(=O)c1cccc(NC(=O)COc2ccc(Cl)cc2Br)c1	i	i	25*	i	i	i	-0.98	-8
Cc1c(C(=O)N2CCOCC2)sc(NC(=O)c2ccccc2F)c1C#N	i	i	i	i	.	.	.	.
Cc1oc2c(C)c3oc(=O)c(CCC(=O)N4CCC(C(=O)NCCC(=O)O)(c5ccccc5)CC4)c(C)c3cc2c1C	i	i	i	i	.	.	.	.
COC(=O)CN1C(=O)[C@@H]2[C@H](C1=O)[C@@H]1CC(C(=O)OC)=C[C@@H](C(=O)OC)[C@@H]3C1=C(C(=O)[C@]3(C)NC(=O)c1ccccc1)[C@@H]2C	i	i	i	i	.	.	.	.
O=C(CN1C(=O)COc2ccccc21)N1CCCC1	i	i	i	i	.	.	.	.
CC(C)Cc1csc(NC(=O)c2ccc(Cl)cc2)c1C(=O)O	i	i	25*	i	39%*	i	-0.81	-5
COc1ccc(/C(N)=N/OC(=O)CSc2ccccc2)cc1	i	i	i	i	.	.	.	.
O=S(=O)(c1ccc(C2CCCCC2)cc1)N1CCCC1	i	i	25*	i	i	i	-0.83	0
CC1CCN(CCc2nc3cc(NS(=O)(=O)c4ccc(F)cc4)ccc3n2C)CC1	i	i	i	i	.	.	.	.
Cc1cccc(C)c1OCC(=O)NNC(=O)CNC(=O)c1ccc(OC(F)F)cc1	.	i	.	.	.	.	.	.
Cc1ccc(NC(=O)c2cccs2)cc1NC(=O)c1ccc(F)cc1	i	i	i	i	.	.	.	.
C=CCN1C(=O)c2ccc(C(=O)NCC(=O)Nc3c(C)cc(C)cc3C)cc2C1=O	.	i	.	.	.	.	.	.
O=c1cc(C(F)(F)F)[nH]c2ccc(C(F)(F)F)cc12	i	i	100*	i	34%*	i	-0.95	-15
COC(=O)c1c(NS(=O)(=O)c2ccc(C)cc2)sc2c1CCC(C)C2 (configuration not stated)	i	i	100*	i	30%*	i	-1.1	-20
Cn1c(=O)[nH]c(=O)c2c1nc(N1CCN(C(=O)c3ccco3)CC1)n2CCCSc1ncccn1	.	i	.	.	.	.	.	.
